Results reported in PubChem BioAssay AID1006 (Sanford-Burnham Center for Chemical Genomics, 2008).
In all, about 200,000 compounds went through this assay and about 3,000 (1.5%) were called active.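 Rule for the calls: active = inhibition above about 50% when tested at 10 µM (limit read from the data); inactive = the rest.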 Many of the other results were omitted from the sample, so actives are more common in it than they were.

What follows are compounds tested against Luciferin 4-monooxygenase (Photinus pyralis) (UniProt P08659) (assay: inhibition of purified FLuc reporter enzyme – biochemical, luminescence, ATPLite, artefact control for luciferase-based inhibitor screens, primary screen (AID 1006)). Settings: ATPLite firefly luciferase biochemical luminescence, 10 min; at 10 µM; active compounds read high.
Luciferin 4-monooxygenase (Photinus pyralis), sequence (P08659 whole entry, looked up): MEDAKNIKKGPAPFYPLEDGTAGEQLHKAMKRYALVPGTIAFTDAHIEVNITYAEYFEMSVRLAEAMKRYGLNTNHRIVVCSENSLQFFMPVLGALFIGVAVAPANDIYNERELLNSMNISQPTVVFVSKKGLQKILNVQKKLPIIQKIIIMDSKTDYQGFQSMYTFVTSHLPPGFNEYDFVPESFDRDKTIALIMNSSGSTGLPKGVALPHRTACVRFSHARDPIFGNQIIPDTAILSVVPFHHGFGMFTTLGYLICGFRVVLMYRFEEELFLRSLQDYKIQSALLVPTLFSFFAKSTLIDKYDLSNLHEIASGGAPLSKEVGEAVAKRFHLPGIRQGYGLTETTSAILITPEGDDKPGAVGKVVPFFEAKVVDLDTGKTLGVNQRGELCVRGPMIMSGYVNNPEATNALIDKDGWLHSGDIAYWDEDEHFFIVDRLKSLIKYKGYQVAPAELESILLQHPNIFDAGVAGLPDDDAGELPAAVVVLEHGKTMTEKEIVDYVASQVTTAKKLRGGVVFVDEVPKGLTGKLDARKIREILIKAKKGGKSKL
In the case of `COc1cc(NC(=S)NNC(=O)CC(C)C)c(OC)cc1Cl`, the inhibition is reported as -8.4% (inactive). For `Cc1cc(N/N=C/c2ccccc2F)c2ccccc2n1`, the inhibition was -7.5% (inactive). For `CCCN(CCC)CCCNC(=O)CNC(=O)c1nn(-c2ccc(OC)cc2)c(=O)c2ccccc12`, the inhibition was -0.3% (inactive). In the case of `CCNC(=S)N1CCN(c2ncccn2)CC1`, the inhibition is reported as -2.5% (inactive). With `Cc1ccc(S(=O)(=O)N2CCC(C(=O)NCC3CCCO3)CC2)cc1` (configuration not stated) the inhibition was -6.3% (inactive). In the case of `CCOc1ncccc1C(=O)N(CC)CC(=O)Nc1ccc(NC(C)=O)cc1`, the inhibition is reported as -8.7% (inactive). `CCc1cc2c(=O)c(-c3ccon3)c(N)oc2cc1OC` was tested, and the inhibition was 59.4% (active). `C(=N\Nc1ccc2ccccc2n1)/c1ccc2c(c1)OCO2` was tested, and the inhibition was 87.4% (active). With `O=C(Nc1nnc(Cc2ccc(Cl)cc2)s1)c1cccnc1` the inhibition was 7.5% (inactive). With `COc1cccc(C(=O)Nc2ccc(NC(=O)c3ccco3)cn2)c1` the inhibition was 6.5% (inactive). For `O=C(Nc1ccc2c(c1)CCC2)c1ccc(Br)s1`, the inhibition was 57.1% (active). For `COc1ccc(C(=O)COC(=O)c2ccc3ccccc3n2)cc1`, the inhibition was 19.4% (inactive). `COC(=O)C1C(=O)c2c([nH]c(C(=O)OCCSC)c2C)CC1C` (configuration not stated) was tested, and the inhibition was 50.1% (active). In the case of `O=C(NNc1ncnc2c1cnn2-c1ccccc1)c1ccco1`, the inhibition is reported as 6% (inactive). With `CCOC(=O)c1nn(-c2ccccc2F)c2nc(Nc3ccccc3)cc(=O)n12` the inhibition was -2.4% (inactive). `COc1ccc(N2C(=O)/C(=C\c3ccco3)N=C2SCC(N)=O)cc1Cl` was tested, and the inhibition was -5.8% (inactive). With `O=C(c1cn2ccccc2n1)N1CCc2c([nH]c3ccccc23)C1c1ccccn1` (configuration not stated) the inhibition was 1% (inactive). With `CCS(=O)(=O)c1ccc(C(=O)NC)c(Cl)c1Cl` the inhibition was -3.5% (inactive). With `O=C(O)c1ccc2c(c1)C(=O)N(c1ccc(/C=C/C(=O)c3ccccc3)cc1)C2=O` the inhibition was -0.5% (inactive). With `COc1ccc(NC(=O)c2ccc(OC)cc2)cc1` the inhibition was 63.1% (active). With `Cn1c(-c2ccco2)nc2cc3ccccc3cc21` the inhibition was 95.7% (active). For `O=C1OC(c2ccc(Cl)cc2)=N/C1=C\c1cccnc1`, the inhibition was -3.3% (inactive). With `COc1cccc(/C=N/NC(=O)c2[nH]nc3c2CCc2ccccc2-3)c1O` the inhibition was 28.9% (inactive). With `O=[N+]([O-])c1cc(Br)c(O)c(/C=N/Nc2nc3ccccc3s2)c1` the inhibition was 1.1% (inactive). With `Cc1nc2cc(NC(=O)NCc3ccccc3)ccc2o1` the inhibition was 12% (inactive). In the case of `COc1ccc(C2=Nc3cc(C)ccc3OC2)cc1`, the inhibition is reported as 77.4% (active). In the case of `Cc1ccsc1C(=O)OCC(=O)c1cc(C)n(CC2CCCO2)c1C` (configuration not stated), the inhibition is reported as 90.3% (active). In the case of `Cc1nnc(SCC(=O)NNC(=O)c2ccc(Cl)cc2)n1CC1CCCO1` (configuration not stated), the inhibition is reported as -8.3% (inactive). `CCOc1cccc(-n2nnnc2-c2ccc(OC)cc2)c1` was tested, and the inhibition was -0.7% (inactive). With `O=C1CC(c2ccccc2)=NN1c1ccc([N+](=O)[O-])cc1` the inhibition was -2.5% (inactive). In the case of `O=c1cc(CSc2ccc(Cl)cc2)nc(N2CCOCC2)[nH]1`, the inhibition is reported as -3.7% (inactive). In the case of `COc1ccc(-n2nnnc2SCC(=O)Nc2ccccc2)cc1`, the inhibition is reported as -8% (inactive). In the case of `O=C(Oc1cccc(NC2=NS(=O)(=O)c3ccccc32)c1)c1ccncc1`, the inhibition is reported as -2.8% (inactive). `N#Cc1ccc(N2Cc3ccccc3/C2=N/C(=O)Nc2ccc(Cl)cc2)cc1` was tested, and the inhibition was -4.6% (inactive). In the case of `O=C(Nc1ccn(Cc2ccc(F)cc2)n1)c1ccncc1`, the inhibition is reported as 0.9% (inactive). In the case of `CC(C)c1cc(C(N)=O)c(NC(=O)c2cccc(COc3ccc(Br)cc3)c2)s1`, the inhibition is reported as -2.6% (inactive). With `C/C(=N\Nc1ncc(Cl)cc1Cl)c1ccc(S(=O)(=O)NCc2ccco2)cc1` the inhibition was 2% (inactive). For `CC(C)C(=O)Nc1cccc(C(=O)Nc2ccc3c(c2)OCO3)c1`, the inhibition was 33% (inactive). `O=C(CN1CCN(S(=O)(=O)/C=C/c2ccccc2)CC1)Nc1ccc(N2CCOCC2)cc1` was tested, and the inhibition was -7.8% (inactive). With `C[C@@H]1CC[C@]2(O[C@@H](CCO)C[C@H](O)[C@H]2O)O1` the inhibition was -2.6% (inactive). With `CCc1ccc(OCC(=O)OCC(=O)c2c(N)n(C)c(=O)n(C)c2=O)cc1` the inhibition was -11.1% (inactive). For `COc1ccc(C(=O)NC(=S)Nc2ccc(N3CCCC3)cc2)cc1OC`, the inhibition was -14.5% (inactive). For `COc1ccc2nc(N3CCCC(O)C3)c(C#N)cc2c1` (configuration not stated), the inhibition was 54.6% (active). With `O=C(CN1CCC(O)(c2ccccc2)CC1)Nc1ccc2c(c1)OCCO2` the inhibition was -7.8% (inactive). For `COc1ccc2[nH]c(=O)c(-c3noc(-c4ccc(F)cc4)n3)cc2c1`, the inhibition was -1.9% (inactive). `COc1ccc(-n2ncc3c(N4CCc5ccccc54)ncnc32)cc1` was tested, and the inhibition was 41.9% (inactive). For `Cc1cc(Cl)ccc1NC(=S)N1CCC(C(N)=O)(N2CCCCC2)CC1`, the inhibition was -2.1% (inactive). With `S=C(NCCc1ccccc1)N1CCCCC1` the inhibition was 9.6% (inactive). `COc1ccc(Cl)cc1NC(=O)Cn1nc(-c2ccc(C)cc2)n(C)c1=S` was tested, and the inhibition was -5.1% (inactive). For `COc1ccc(-c2csc(Nc3ccccn3)n2)cc1`, the inhibition was 49.9% (inactive). With `O=C(Nc1nc2ccccc2s1)c1ccc2c(c1)OCO2` the inhibition was 83.9% (active). `Cc1nn(Cc2ccccc2)c(Cl)c1C(=O)OC1CCOC1=O` (configuration not stated) was tested, and the inhibition was -3.6% (inactive).
